# According to PubChem BioAssay (NCATS):
# Where “and” joins values, the source holds several entries; their conditions need not be identical. Equal values may be shown once. Results filed as inconclusive are left out. Values without a mark were called inactive. Calls of active or inactive are those of the source. Calls follow the shape of the dose curve; as a rule, active = well fitted curve in the direction sought with a large enough effect; inconclusive = small, poorly fitted or top-dose-only effect, or another doubt; inactive = no such curve, though single readings can be large or run the other way.
# Assay: qHTS Assay for Identifying Gametocytocidal Compounds (AID 743244);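 as to max response: actives lower the fluorescent signal which means gametocytes are killed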
# Details: P. falciparum 3D7 stage III-V gametocytes, alamarBlue, 72 h; max response: active compounds read low
# Procedure, shortened: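 Fluorescence at Ex 525/Em 598 nm, recorded 24 h after alamarBlue addition, reports residual metabolic activity of 3D7 gametocytes (stages III–V) following 72 h compound exposure at 37 °C, 5% CO2.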
# % is scaled to controls: 0 for no effect and ±100 for the full control effect; potency is read from the fitted curve at half-maximal effect.
SMILES,Potency,max response
CC(C(O)c1ccccc1)N(C)CCOC(c1ccccc1)c1ccccc1 (stereo not given),5.01 µM (active),
C#C[C@]1(O)CC[C@H]2[C@@H]3CCC4=CC(=O)CCC4=C3C=C[C@@]21CC,,-5.06%
CCCOC(=O)Cc1ccc(OCC(=O)N(CC)CC)c(OC)c1,,-6.3%
CN1C(=O)[C@@H](NC(=O)c2cc3ccccc3[nH]2)N=C(c2ccccc2)c2ccccc21,,-6.73%
O=C1NCN(c2ccccc2)C12CCN(CCCOc1ccc(F)cc1)CC2,,0.637%
CCC(=O)OC1(c2ccccc2)CCN(C)CC1,,-1.1%
CCCCCOc1ccc(C2SC(=O)NC2=O)cc1OCC (stereo not given),,38.7%
O=C(O)CCCCCCNC1c2ccccc2CCc2ccccc21,,-6.01%
C[C@]12C=CC(=O)C=C1CC[C@@H]1[C@@H]2CC[C@@]2(C)[C@H]1CC[C@]2(C)O,,-4.85%
COc1ccc2c3c1O[C@H]1[C@@H](O)C=C[C@H]4[C@@H](C2)N(C)CC[C@@]341,,7.49%
CCN(CC)Cc1nccn1-c1ccc([N+](=O)[O-])cc1C(=O)c1ccccc1Cl,16.6 µM (active),
C[N+](C)(C)CCOC(=O)C(O)(c1ccccc1)c1ccccc1,,-1.74%
CC(C)(C)OC(=O)c1ncn2c1[C@@H]1CCCN1C(=O)c1c(Br)cccc1-2,,3.06%
CN1C(=O)CN=C(c2ccccc2)c2cc([N+](=O)[O-])ccc21,,4.86%
Cc1nnc2n1-c1sc(CCC(=O)N3CCOCC3)cc1C(c1ccccc1Cl)=NC2,,-5.44% and -14.1%
Clc1ccc(CSC(Cn2ccnc2)c2ccc(Cl)cc2Cl)cc1 (stereo not given),3.98 µM (active),
CCOC(=O)c1cncn1C(C)c1ccccc1 (stereo not given),,-8.82%
NCc1cccnc1,,-3.33%

SMILES,Potency,max response
CCCCC1C(=O)NC(=O)N(C2CCCCC2)C1=O (stereo not given),,-2.42%
CC[C@H]1C[C@H]2[C@@H]3CCC4=CC(=O)CC[C@@H]4[C@H]3CC[C@]2(C)[C@H]1O,,-17.8%
O=C(N[C@H]1N=C(c2ccccc2F)c2cccc3c2N(CC3)C1=O)c1cc2ccccc2[nH]1,,-4.83%
CC(Cc1ccc2c(c1)OCO2)NO (stereo not given),,-6.74%
O=C(O)Cc1ccccc1,,-12.8%
O=C(Nc1ccc(Cl)cc1)Nc1ccc(Cl)c(C(F)(F)F)c1,12.6 µM (active),
CCN(CC)CCOC(=O)C(C)(c1ccccc1)c1ccccc1,,10.8%
CNC(C)Cc1ccccc1OC (stereo not given),,0.178%
C[C@]12Cc3nonc3C[C@@H]1CC[C@@H]1[C@@H]2CC[C@@]2(C)[C@H]1CC[C@]2(C)O,,-3.73%
CCN(CC)CCCN(c1ccccc1)C1Cc2ccccc2C1,8.91 µM (active),
CN(C)C(=O)Oc1cc(OC(=O)N(C)C)cc(C(O)CNC(C)(C)C)c1 (stereo not given),,14.4%
CC[C@H](O)C(C[C@H](C)N(C)C)(c1ccccc1)c1ccccc1,,-14.1%
Cc1c(C)c2c(c(C)c1OC(=O)CCC(=O)OCCO)CC[C@@](C)(CCC[C@H](C)CCC[C@H](C)CCCC(C)C)O2,,-0.873%
C=CC[C@]1(O)CC[C@H]2[C@@H]3CCC4=CC(=O)CCC4=C3C=C[C@@]21C,,1.81%
COc1cc(CC(C)N)cc2c1OCO2 (stereo not given),,-6.22%
C[C@]12CC[C@H]3[C@@H](CC=C4C[C@@H](O)CC[C@@]43C)[C@@H]1CC[C@@H]2O,,-0.897%
C[N+]1(C)[C@@H]2CC[C@H]1CC(OC(=O)C(CO)c1ccccc1)C2 (stereo not given in full),,-7.22% and -0.641%
